Read-out in experiment [1]: Thrombomodulin, THBD (gene 7056)
Put plainly: BSK_CASM3C_Thrombomodulin: BioMAP Diversity Plus: CASM3C Assay for Thrombomodulin Biomarker Activity (AID 2283051).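 Further: thrombomodulin protein level measured by ELISA 24 h after dosing.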 The conditions noted are these: primary human coronary artery smooth muscle cells; actives raise or lower the signal.

Read-out in experiment [2]: Tissue Factor, F3 (gene 2152)
Put plainly: BSK_CASM3C_TissueFactor: BioMAP Diversity Plus: CASM3C Assay for Tissue Factor Biomarker Activity (AID 2283052).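 Further: cell surface tissue factor protein level read by ELISA.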 The settings on record: primary human coronary artery smooth muscle cells; actives raise or lower the signal.

Read-out in experiment [3]: Interferon-gamma inducible Protein 10 (IP10), CXCL10 (gene 3627)
Description: BSK_hDFCGF_IP10: BioMAP Diversity Plus: hDFCGF Assay for Interferon-gamma inducible Protein 10 (IP10) Biomarker Activity (AID 2283053). The settings on record: primary human foreskin fibroblasts; actives raise or lower the signal. In a few lines:
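Chemical-treated human skin fibroblasts (primary) were sampled at 24 h for IP-10 by ELISA. Both increases and decreases relative to DMSO were scored.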

Read-out in experiment [4]: Urokinase-type plasminogen activator receptor (uPAR), PLAUR (gene 5329)
Description: BSK_CASM3C_uPAR: BioMAP Diversity Plus: CASM3C Assay for Urokinase-type plasminogen activator receptor (uPAR) Biomarker Activity (AID 2283054).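 Further: cell-surface uPAR protein level quantified by ELISA.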 The settings on record: primary human coronary artery smooth muscle cells; actives raise or lower the signal.

Read-out in experiment [5]: Vascular cell adhesion molecule 1 (VCAM1), VCAM1 (gene 7412)
Description: BSK_CASM3C_VCAM1: BioMAP Diversity Plus: CASM3C Assay for Vascular cell adhesion molecule 1 (VCAM1) Biomarker Activity (AID 2283055).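 Further: VCAM-1 protein level quantified by ELISA on the cells.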 The settings on record: primary human coronary artery smooth muscle cells; actives raise or lower the signal.

Read-out in experiment [6]: Collagen III, COL3A1 (gene 1281)
Put plainly: BSK_hDFCGF_CollagenIII: BioMAP Diversity Plus: hDFCGF Assay for Collagen III Biomarker Activity (AID 2283056). The conditions noted are these: primary human foreskin fibroblasts; actives raise or lower the signal. Summed up: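 Human foreskin primary fibroblasts were exposed to test chemicals for 24 h, after which collagen III was quantified by ELISA. Activity was fitted bidirectionally against DMSO as negative control and baseline.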

Read-out in experiment [7]: Interleukin-8 (IL8), CXCL8 (gene 3576)
Put plainly: BSK_hDFCGF_IL8: BioMAP Diversity Plus: hDFCGF Assay for Interleukin-8 (IL8) Biomarker Activity (AID 2283058). The conditions noted are these: primary human foreskin fibroblasts; actives raise or lower the signal. In a few lines: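 hDFCGF human dermal fibroblasts; 24 h chemical exposure; IL-8 by ELISA; bidirectional curve fit vs DMSO baseline; gain or loss of signal scored.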

Experiment [8] can be described thus: BSK_hDFCGF_Proliferation: Cell Proliferation Assessment in the BioMAP Diversity Plus: hDFCGF Assay (AID 2283059).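 Further: curves fitted for both rise and fall of signal versus DMSO baseline.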 The conditions noted are these: primary human foreskin fibroblasts. In a few lines: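 This proliferation readout used SRB total-protein staining of human foreskin fibroblasts […], normalized to DMSO with bidirectional curve fitting.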

Read-out in experiment [9]: Macrophage colony-stimulating factor (MCSF), CSF1 (gene 1435)
Put plainly: BSK_hDFCGF_MCSF: BioMAP Diversity Plus: hDFCGF Assay for Macrophage colony-stimulating factor (MCSF) Biomarker Activity (AID 2283060). The settings on record: primary human foreskin fibroblasts; actives raise or lower the signal. Summed up:
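Human foreskin primary fibroblasts were treated with test chemical for 24 h, and M-CSF was then measured by ELISA. Data were fitted bidirectionally against DMSO as the negative control and activity baseline.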

Experiment [10] can be described thus: BSK_hDFCGF_SRB: Viability Assessment in the BioMAP Diversity Plus: hDFCGF Assay (AID 2283061).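 Further: cells exposed to compound for 24 h before the read.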 The settings on record: primary human foreskin fibroblasts. In a few lines:
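Human foreskin primary fibroblasts were treated with compound and assessed 24 h after dosing. Total protein was measured by sulforhodamine B staining (0.1% SRB after 10% TCA fixation, 560 nm read) as a cytotoxicity marker, with bidirectional fitting against DMSO baseline.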

Read-out in experiment [11]: TIMP metallopeptidase inhibitor 1 (TIMP1), TIMP1 (gene 7076)
Description: BSK_hDFCGF_TIMP1: BioMAP Diversity Plus: hDFCGF Assay for TIMP metallopeptidase inhibitor 1 (TIMP1) Biomarker Activity (AID 2283062). The settings on record: primary human foreskin fibroblasts; actives raise or lower the signal. In a few lines:
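Primary human foreskin fibroblasts in the hDFCGF system were dosed with compound for 24 h, then TIMP-1 was measured by ELISA. Activity was fitted bidirectionally relative to DMSO control; parallel SRB staining assessed cytotoxicity.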

Read-out in experiment [12]: Monokine induced gamma interferon (MIG), CXCL9 (gene 4283)
Description: BSK_hDFCGF_MIG: BioMAP Diversity Plus: hDFCGF Assay for Monokine induced gamma interferon (MIG) Biomarker Activity (AID 2283063). The settings on record: primary human foreskin fibroblasts; actives raise or lower the signal. Summed up: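 ELISA read-out of MIG from primary human dermal fibroblasts 24 h post-dosing. Gain or loss of signal fitted bidirectionally, DMSO as baseline.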

Read-out in experiment [13]: Matrix Metallopeptidase 1 (MMP1), MMP1 (gene 4312)
Description: BSK_hDFCGF_MMP1: BioMAP Diversity Plus: hDFCGF Assay for Matrix Metallopeptidase 1 (MMP1) Biomarker Activity (AID 2283064). The settings on record: primary human foreskin fibroblasts; actives raise or lower the signal. In a few lines:
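Human foreskin fibroblasts exposed to chemical for 24 h; MMP1 detected by ELISA, with DMSO as baseline for bidirectional fitting.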

Read-out in experiment [14]: Vascular cell adhesion molecule 1 (VCAM1), VCAM1 (gene 7412)
Description: BSK_hDFCGF_VCAM1: BioMAP Diversity Plus: hDFCGF Assay for Vascular cell adhesion molecule 1 (VCAM1) Biomarker Activity (AID 2283065).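 On AC50: VCAM-1 protein level quantified by ELISA after 24 h chemical exposure.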 The conditions noted are these: primary human foreskin fibroblasts; actives raise or lower the signal. In a few lines:
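Primary human foreskin fibroblasts (hDFCGF system) were dosed with chemical and VCAM-1 was measured by ELISA 24 h later. Bidirectional curve fitting used DMSO as negative control and activity baseline.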

Read-out in experiment [15]: Plasminogen activator inhibitor-1 (PAI1), SERPINE1 (gene 5054)
Description: BSK_hDFCGF_PAI1: BioMAP Diversity Plus: hDFCGF Assay for Plasminogen activator inhibitor-1 (PAI1) Biomarker Activity (AID 2283066). The settings on record: primary human foreskin fibroblasts; actives raise or lower the signal. Summed up:
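Human skin fibroblast cultures receive chemical for 24 h before PAI-1 is measured by ELISA; signal changes are fitted bidirectionally against DMSO-treated wells.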

Read-out in experiment [16]: Intercellular Adhesion Molecule 1 (ICAM1), ICAM1 (gene 3383)
Description: BSK_KF3CT_ICAM1: BioMAP Diversity Plus: KF3CT Assay for Intercellular Adhesion Molecule 1 (ICAM1) Biomarker Activity (AID 2283067). The conditions noted are these: primary human keratinocytes with fibroblasts; actives raise or lower the signal. Summed up: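 Human keratinocyte plus foreskin fibroblast primary co-culture was exposed to chemical for 24 h. ICAM-1 was then quantified by ELISA, and the data were fit bidirectionally against DMSO as the negative control and baseline.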

Read-out in experiment [17]: Interferon-gamma inducible Protein 10 (IP10), CXCL10 (gene 3627)
Put plainly: BSK_KF3CT_IP10: BioMAP Diversity Plus: KF3CT Assay for Interferon-gamma inducible Protein 10 (IP10) Biomarker Activity (AID 2283068). The settings on record: primary human keratinocytes with fibroblasts; actives raise or lower the signal. Summed up: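 Signal is secreted/surface IP-10 by ELISA in a human primary skin co-culture of keratinocytes and foreskin fibroblasts, taken 24 h post-dosing; DMSO served as negative control.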

The nature of experiment [18]: BSK_KF3CT_SRB: Viability Assessment in the BioMAP Diversity Plus: KF3CT Assay (AID 2283069).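 Further: fitted for both signal gain and loss against DMSO baseline.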 The conditions noted are these: primary human keratinocytes with fibroblasts. Summed up: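 Overt cytotoxicity is assessed as total protein by sulforhodamine B staining in parallel human skin co-cultures at 24 h after dosing. DMSO serves as negative control and baseline.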
Read-out in experiment [19]: Interleukin-1 alpha (IL1a), IL1A (gene 3552)
Description: BSK_KF3CT_IL1a: BioMAP Diversity Plus: KF3CT Assay for Interleukin-1 alpha (IL1a) Biomarker Activity (AID 2283070). The conditions noted are these: primary human keratinocytes with fibroblasts; actives raise or lower the signal. Summed up: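 Readout is IL-1a level by ELISA, compared bidirectionally with DMSO as baseline. Cells: human keratinocytes co-cultured with foreskin fibroblasts, harvested 24 h post-dose.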

The source made the active and inactive calls. How the source made its calls: active means hit-call score of the fitted dose curve at least 0.9, where 1 is the maximum; inactive means score below 0.9.

For `Cc1cccc2c1ccc1ccccc12`, the result in [1], in [2], in [3], in experiment [4], in [5] and in [6] was inactive. Further, the outcome in [7], in experiment [8], in experiment [9], in [10], in [11] and in experiment [12] was inactive. Also, the result in experiment [13], in [14], in [15], in [16], in [17] and in experiment [18] was inactive. For the same molecule, the outcome in [19] was inactive.

As for `C=COC(=O)C(C)(C)CCCCCC`, the outcome in [1] was inactive. Besides, the concentration at half-maximal activity (AC50) in experiment [2] is 20 µM (active); in experiment [3], 35 µM (active); in [4], 20 µM (active); in experiment [5], 33.2 µM (active); in [6], 31.2 µM (active); in experiment [7] it was 31 µM (active). The AC50 was 31.7 µM (active) in experiment [8]; 35 µM (active) in experiment [9]; 37.5 µM (active) in [10]; 28.5 µM (active) in experiment [11]; 35 µM (active) in experiment [12]; 3.97 µM (active) in experiment [13]. Also, the AC50 in experiment [14] is 30.2 µM (active); in experiment [15], 30.3 µM (active); in experiment [16], 37.2 µM (active); in experiment [17], 34.7 µM (active); in experiment [18], 34.4 µM (active); in experiment [19], 30.9 µM (active).

As for `CC(C)(C)c1ccc(O)c(O)c1`, the AC50 was 20 µM (active) in [1]; 32.3 µM (active) in [3]; 4.99 µM (active) in experiment [5]; 34.7 µM (active) in experiment [6]; 7.12 µM (active) in [8]; 31.1 µM (active) in experiment [9]. The concentration at half-maximal activity (AC50) in [10] is 31.8 µM (active); in experiment [11], 31.6 µM (active); in experiment [12], 31.2 µM (active); in experiment [13] it was 30.6 µM (active); in [14] it was 15.5 µM (active); in experiment [16], 5.79 µM (active). Also, the figures for the AC50 in [17] and in experiment [19] were 33.8 µM (active) and 13 µM (active), respectively. Besides, the result in experiment [2], in [4], in [7], in experiment [15] and in experiment [18] was inactive.

In the case of `O=C(NO)c1ccccc1`, the outcome in [1], in experiment [2], in experiment [3], in experiment [4], in [5] and in experiment [6] was inactive. The outcome in [7], in [9], in [10], in [11], in [12] and in experiment [13] was inactive. Further, the result in experiment [14], in experiment [15], in experiment [16], in experiment [17], in experiment [18] and in experiment [19] was inactive. The AC50 in [8] was 3.81 µM (active).

`C[C@]12CC[C@@H]3c4ccc(O)cc4CC[C@H]3[C@@H]1C[C@@H](O)[C@@H]2O`: the outcome in [1], in experiment [2], in experiment [3], in experiment [4], in experiment [5] and in experiment [6] was inactive. For the same molecule, the outcome in experiment [7], in experiment [8], in experiment [9], in experiment [10], in experiment [11] and in experiment [12] was inactive. Moreover, the outcome in experiment [13], in experiment [14], in experiment [15], in experiment [16], in [17] and in [18] was inactive. Further, the result in [19] was inactive.

What is called AC50 is the concentration at which the activity in the assay is half-maximal.
